Reference: PubChem BioAssay (Tox21)
Results filed as inconclusive are left out. Where a structure was tested more than once in an assay, its records may differ in their call. The source made the active and inactive calls. Unless noted, calls come from the whole dose curve; as a rule, active = well fitted curve in the direction sought with a large enough effect in the repeat runs; inconclusive = weak or mixed curves; inactive = no such curve, though single readings can be large; an effect the other way counts as inactive or inconclusive.

Key:
[1] = qHTS assay to identify small molecule agonists of the vitamin D receptor (VDR) signaling pathway - cell viability counter screen (AID 743224); note: % is set by controls: 0 for no effect and ±100 for the full control effect; nearly all actives have a fitted effect of over 50% in size
Summary of the method: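 Plated VDR-bla cells (4 h, 37C) received compound, incubated 16 h, then LiveBLAzer substrate 2 h RT; CellTiter-Glo added afterwards, luminescence read at 30 min.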

[2] = qHTS assay to identify small molecule agonists of the NFkB signaling pathway - cell viability counter screen (AID 1159515; calls by dose curve; note: % is set by controls: 0 for no effect and ±100 for the full control effect; nearly all actives have a fitted effect of over 55% in size)
Summary of the method: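 Using the same wells as the NFkB reporter read, ME-180 NFkB-bla cells given compounds for 5 hr were assessed for viability via CellTiter-Glo, with luminescence taken after a 30 min room-temperature incubation.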

[3] = qHTS assay to identify small molecule agonists of the endoplasmic reticulum stress response signaling pathway (AID 1159516; active = well fitted activation curve with a large enough effect in the signal ratio in the repeat runs, not every such curve was filed as active; the % refers to the signal ratio; note: % is set by controls: 0 for no effect and ±100 for the full control effect)
Summary of the method: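 An ESRE-bla HeLa cell assay: compounds were pin-transferred from DMSO onto overnight-plated cells and left 5 hr at 37 C. Substrate was then loaded for 2 hr at room temperature before reading fluorescence at 460 nm and 530 nm.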

[4] = qHTS assay to identify small molecule agonists of the endoplasmic reticulum stress response signaling pathway - cell viability counter screen (AID 1159517; calls by dose curve;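 note: HeLa cells carrying an ER stress response element beta-lactamase reporter; % is set by controls: 0 for no effect and ±100 for the full control effect; nearly all actives have a fitted effect of over 50% in size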)
Summary of the method: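 Counter-screen wells were identical to the reporter wells. Cells were plated at 1,500 per well and dosed for 5 hr, then read for luminescence 30 min after CellTiter-Glo addition.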

[5] = qHTS assay to identify small molecule antagonists of the retinoid-related orphan receptor gamma (ROR-gamma) signaling pathway - cell viability counter screen (AID 1159520); note: % is set by controls: 0 for no effect and ±100 for the full control effect; nearly all actives have a fitted effect of over 50% in size
Summary of the method: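 Tet-on ROR gamma CHO cells were given compounds for 2 hr, then doxycycline hyclate at 1 uM final, and incubated 16 hr at 37 C. Viability was measured as ATP content by CellTiter-Glo luminescence.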

[6] = target: Nuclear receptor ROR-gamma (Homo sapiens) (UniProt P51449); experiment: qHTS assay to identify small molecule antagonists of the retinoid-related orphan receptor gamma (ROR-gamma) signaling pathway (AID 1159521; note: nearly all actives have a fitted effect of over 50% in size; note: potency is the fitted concentration of half-maximal effect)
Summary of the method: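 Decreased RORE-driven luciferase luminescence indicates antagonism. Tet-on RORγ CHO cells received compound, then 1 uM final doxycycline 2 h later; signal read after 16 h incubation.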

[7] = qHTS assay to identify small molecule agonists of the AP-1 signaling pathway - cell viability counter screen (AID 1159525; calls by dose curve; note: nearly all actives have a fitted effect of over 55% in size; note: potency is the fitted concentration of half-maximal effect)
Summary of the method: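 AP-1-bla ME-180 cells in Opti-MEM with 0.5% dialyzed FBS, compound exposure 5 h at 37 C in 15-point titration. Viability read in the same wells as ATP content by CellTiter-Glo luminescence, normalised to tetra-n-octylammonium bromide and DMSO controls.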

[8] = qHTS assay to identify small molecule agonists of the AP-1 signaling pathway (AID 1159526; calls by dose curve; note: % is set by controls: 0 for no effect and ±100 for the full control effect)
[9] = target: Retinoic acid receptor RXR-alpha (Homo sapiens) (UniProt P19793); experiment: qHTS assay to identify small molecule agonists of the RXR signaling pathway (AID 1159527; calls by dose curve; note: nearly all actives have a fitted effect of over 35% in size; note: potency is the fitted concentration of half-maximal effect)
Chain of Retinoic acid receptor RXR-alpha (Homo sapiens) (P19793 whole entry, looked up): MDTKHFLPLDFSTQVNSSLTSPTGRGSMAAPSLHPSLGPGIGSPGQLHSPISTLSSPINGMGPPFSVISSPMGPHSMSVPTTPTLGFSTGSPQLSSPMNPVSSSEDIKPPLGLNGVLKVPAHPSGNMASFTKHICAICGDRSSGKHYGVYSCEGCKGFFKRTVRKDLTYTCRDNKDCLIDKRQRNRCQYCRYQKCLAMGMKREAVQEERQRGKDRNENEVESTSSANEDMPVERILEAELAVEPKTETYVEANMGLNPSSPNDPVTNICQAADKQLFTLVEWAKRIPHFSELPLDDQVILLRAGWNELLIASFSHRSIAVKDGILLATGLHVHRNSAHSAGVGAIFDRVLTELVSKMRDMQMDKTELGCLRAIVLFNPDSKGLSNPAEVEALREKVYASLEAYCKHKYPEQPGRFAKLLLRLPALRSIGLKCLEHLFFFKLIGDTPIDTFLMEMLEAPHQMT
Summary of the method: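 16 hr incubation of compound-treated RXR-alpha-UAS-bla HEK 293T cells (2% charcoal-stripped FBS, 37 C) preceded a 2 hr room-temperature LiveBLAzer FRET substrate step and blue/green fluorescence measurement.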

[10] = qHTS assay to identify small molecule antagonists of the retinoid acid receptor (RAR) signaling pathway - cell viability counter screen (AID 1159551); note: % is set by controls: 0 for no effect and ±100 for the full control effect; nearly all actives have a fitted effect of over 35% in size
Summary of the method: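 Retinol-stimulated (1 uM final) C3RL4 cells, compound 6 h, 37 C; readout CellTiter-Glo luminescence (ATP) after 30 min RT incubation.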

[11] = qHTS assay to identify small molecule antagonists of the retinoic acid receptor (RAR) signaling pathway (AID 1159552; note: nearly all actives have a fitted effect of over 50% in size; note: potency is the fitted concentration of half-maximal effect)
Summary of the method: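 C3RL4 RARE-luc cells, overnight plating; retinol 1 uM final added right after compound; 6 hr 37 C; luciferase read at 30 min RT.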

[12] = qHTS assay to identify small molecule agonists of the retinoic acid receptor (RAR) signaling pathway (AID 1159553); settings: C3RL4 RARE luciferase reporter, agonist, 6 h; activation: at 73.3 µM (top of the series) unless noted; note: % is set by controls: 0 for no effect and ±100 for the full control effect
Summary of the method: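 Reporter readout comes from luciferase under RARE control in C3RL4 cells; compound exposure lasts 6 hr at 37 C in 5% CO2, and luminescence is recorded following a 30 min room-temperature incubation with reagent.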

[13] = qHTS assay to identify small molecule antagonists of the vitamin D receptor (VDR) signaling pathway - cell viability counter screen (AID 743225)
Summary of the method: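 Parallel cytotoxicity test: VDR-UAS-bla HEK 293T, 3 nM (final) 1-alpha,25-dihydroxyvitamin D3 with test compound, 16 h, 37C. Endpoint is CellTiter-Glo luminescence in the same wells.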

[14] = qHTS assay to identify small molecule agonists of the RXR signaling pathway - cell viability counter screen (AID 1159529); note: nearly all actives have a fitted effect of over 50% in size; note: potency is the fitted concentration of half-maximal effect
Summary of the method: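 In this parallel viability measure, GeneBLAzer RXR-alpha HEK 293T cells (2% charcoal-stripped FBS) were given a 5 hr preincubation, treated with compounds 16 hr at 37 C, and read by CellTiter-Glo luminescence.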

[15] = qHTS assay to identify small molecule antagonists of the estrogen related receptor (ERR) signaling pathway - cell viability counter screen (AID 1224818);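 note: viability measured after 17.5 h of compound exposure; % is set by controls: 0 for no effect and ±100 for the full control effect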
Summary of the method: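 After a 6 h pre-incubation, ERR cells were dosed by pin tool with compounds, positive/negative controls or DMSO alone. Following 17.5 h at 37 C and 30 min with CellTiter-Fluor, fluorescence was recorded.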

[16] = qHTS assay to identify small molecule antagonists of the estrogen related receptor (ERR) signaling pathway (AID 1224819)
Summary of the method: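 Luminescence readout (One-Glo, 30 min, RT) of ERR cell line after 18 h compound exposure at 37 C; cells seeded 2,000/well, pre-incubated 6 h, compounds pinned from DMSO stocks.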

[17] = qHTS assay to identify small molecule agonists of the estrogen related receptor (ERR) signaling pathway (AID 1224820); note: % is set by controls: 0 for no effect and ±100 for the full control effect
Summary of the method: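 Quantitative HTS of the LOPAC library used NTP ERR reporter cells treated 18 h at 37 C. Signal is luminescence after One-Glo addition and a 30 min room-temperature incubation.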

[18] = test system: estrogen-related receptor alpha (ERRalpha) with PGC-1alpha coactivator, human; experiment: qHTS assay to identify small molecule antagonists of the estrogen related receptor signaling pathway with the pleiotropic PPARgamma coactivator (PGC) (AID 1224821; calls by dose curve)
Summary of the method: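 Quantitative HTS for antagonism: PGC/ERR cells received compounds after 6 h attachment and were incubated 18 h at 37 C, with luminescence (One-Glo) as the endpoint.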

[19] = qHTS assay to identify small molecule antagonists of the estrogen related receptor signaling pathway with the pleiotropic PPARgamma coactivator (PGC) cell viability counter screen (AID 1224822)
Summary of the method: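 PGC/ERR cells were plated at 2,000 per well and allowed 6 h to settle before compound addition. Following 17.5 h at 37 C, CellTiter-Fluor reagent was added and fluorescence was read 30 min later.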

[20] = qHTS assay to identify small molecule agonists of the estrogen related receptor signaling pathway with the pleiotropic PPARgamma coactivator (PGC) (AID 1224823); note: % is set by controls: 0 for no effect and ±100 for the full control effect
Summary of the method: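 Cell-based luciferase assay in the NTP-supplied PGC/ERR line, 2,000 cells/well; 18 h compound exposure at 37 C, luminescence after One-Glo.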

N#CCC(=O)O
inactive: Potency [1] | Potency [2] | Potency [3] | Potency [4] | Potency [5] | Potency [6] | Potency [7] | outcome [8] | Potency [9] | Potency [10] | Potency [11] | Potency [12]

CC(=O)OC/C=C(\C)CCC=C(C)C
inactive: Potency [1] | Potency [13] | Potency [2] | Potency [3] | Potency [4] | Potency [5] | Potency [6] | Potency [7] | outcome [8] | Potency [9] | Potency [14] | Potency [10] | Potency [11] | Potency [12]

Cc1nnc(NS(=O)(=O)c2ccc(N)cc2)s1
inactive: Potency [1] | Potency [2] | Potency [3] | Potency [4] | Potency [5] | Potency [6] | Potency [7] | outcome [8] | Potency [9] | Potency [14]

CC(=O)OC[C@H]1O[C@@](COC(C)=O)(O[C@H]2O[C@H](COC(C)=O)[C@@H](OC(C)=O)[C@H](OC(C)=O)[C@H]2OC(C)=O)[C@@H](OC(C)=O)[C@@H]1OC(C)=O
inactive: Potency [1] | Potency [13] | Potency [2] | Potency [3] | Potency [4] | Potency [5] | Potency [6] | Potency [7] | outcome [8] | Potency [9] | Potency [14] | Potency [10] | Potency [11] | Potency [12]

CC(=O)OCCC(C)C
inactive: Potency [1] | Potency [13] | Potency [2] | Potency [3] | Potency [4] | Potency [5] | Potency [6] | Potency [7] | outcome [8] | Potency [9] | Potency [14] | Potency [10] | Potency [11] | Potency [12]

CN=C(NC#N)NCCSCc1nc[nH]c1C
inactive: Potency [1] | Potency [13] | Potency [2] | Potency [3] | Potency [4] | Potency [5] | Potency [6] | Potency [7] | outcome [8] | Potency [9] | Potency [14] | Potency [10] | Potency [11] | Potency [12] | outcome [15] | Potency [16] | outcome [17] | Potency [18] | Potency [19] | outcome [20]

CCCCCNCCCCC
inactive: Potency [1] | Potency [2] | Potency [3] | Potency [4] | Potency [5] | Potency [6] | Potency [7] | outcome [8] | Potency [9] | Potency [10] | Potency [11] | Potency [12]

Nc1cccc(C(F)(F)F)c1
inactive: Potency [1] | Potency [2] | Potency [3] | Potency [4] | Potency [5] | Potency [6] | Potency [7] | outcome [8] | Potency [9] | Potency [14] | Potency [10] | Potency [11] | Potency [12]

Cc1cc(C)cc(O)c1
inactive: Potency [1] | Potency [13] | Potency [2] | Potency [3] | Potency [4] | Potency [5] | Potency [6] | Potency [7] | outcome [8] | Potency [9] | Potency [14] | Potency [11] | Potency [12]

CCCCCCCCO
inactive: Potency [1] | Potency [13] | Potency [2] | Potency [3] | Potency [4] | Potency [5] | Potency [6] | Potency [7] | outcome [8] | Potency [9] | Potency [14] | Potency [11] | Potency [12]

C[n+]1ccn(CCO)c1
inactive: Potency [1] | Potency [2] | Potency [3] | Potency [4] | Potency [5] | Potency [6] | Potency [7] | outcome [8] | Potency [9] | Potency [10] | Potency [11] | Potency [12]

Cc1ccc([N+](=O)[O-])cc1N
inactive: Potency [1] | Potency [13] | Potency [2] | Potency [3] | Potency [4] | Potency [5] | Potency [6] | Potency [7] | outcome [8] | Potency [10] | Potency [11] | Potency [12]
21.8 µM (active) and inactive: Potency [9]

CCCCCC(C)=O
inactive: Potency [1] | Potency [2] | Potency [3] | Potency [4] | Potency [5] | Potency [6] | Potency [7] | outcome [8] | Potency [9] | Potency [14] | Potency [10] | Potency [11] | Potency [12]

CCCCCCCCCCCC(=O)N(C)CC(=O)O
inactive: Potency [1] | Potency [2] | Potency [3] | Potency [4] | Potency [5] | Potency [6] | Potency [7] | activation [8] -13.8% [at 6.97 µM] | activation [9] 1.89% [at 6.98 µM] | activity change, negative = cytotoxicity [14] 3.37% [at 6.97 µM] | Potency [10] | Potency [11] | Potency [12]

O=C(c1ccccc1)c1ccc(O)c(O)c1O
inactive: Potency [1] | Potency [13] | Potency [2] | Potency [3] | Potency [4] | Potency [5] | Potency [6] | Potency [7] | outcome [8] | Potency [9] | Potency [14] | Potency [11]

CC1=CC(=O)CC(C)(C)C1
4.99 µM (active) and inactive: Potency [11]
25.3 µM (active) and inactive: Potency [7] | Potency [14]
2.5 µM (active) and inactive: Potency [6]
inactive: Potency [1] | Potency [13] | Potency [2] | Potency [3] | Potency [4] | Potency [5] | outcome [8] | Potency [9] | Potency [10] | Potency [12]

CC/C=C(\C(=O)N[C@@H]1C(=O)N2C(C(=O)OCOC(=O)C(C)(C)C)=C(COC(N)=O)CS[C@H]12)c1csc(N)n1
inactive: Potency [1] | Potency [13] | Potency [2] | Potency [3] | Potency [4] | Potency [5] | Potency [6] | Potency [7] | outcome [8] | Potency [9] | Potency [14] | Potency [11] | Potency [12]

C1CCCNCC1
inactive: Potency [1] | Potency [13] | Potency [2] | Potency [3] | Potency [4] | Potency [5] | Potency [7] | outcome [8] | Potency [9] | Potency [14] | Potency [10]

CCCCCCCCCCCCCC(=O)O
inactive: Potency [1] | Potency [2] | Potency [3] | Potency [4] | Potency [5] | Potency [6] | Potency [7] | outcome [8] | Potency [9]

OCC(CO)(CO)CO
inactive: Potency [1] | Potency [2] | Potency [4] | Potency [5] | Potency [6] | Potency [7] | outcome [8] | Potency [9] | Potency [14] | Potency [10] | Potency [11] | Potency [12]
